Source: PubChem BioAssay
“And” between values parts separate entries of the source, which are not always exact repeats. Identical values can stand only once. Results filed as inconclusive are left out. A structure can be active in one record and inactive in another. The source made the active and inactive calls. Unless noted, no rule for the calls is given here.

Tests used:
[1] = tested on: Hepatitis C virus NS3 helicase; test: blockers of NS3h binding to ssDNA – biochemical, fluorescence polarization, LOPAC1280 library, primary screen (AID 687035; in the data active = inhibition above about 37%); conditions: Purified HCV NS3 helicase, Cy5-dT15 ssDNA binding fluorescence polarization; stronger effect = higher value; concentration not given here
[2] = compounds altering Cy5-DNA-NS3h complex signal – biochemical, LOPAC1280, artefact control for HCV NS3 helicase inhibitor project (AID 687037); conditions: Cy5-DNA-NS3h complex fluorescence interference counterscreen
[3] = viability loss with induced miR-34 in A549 – imaging, A549 dox-inducible miR-34, nuclei and caspase counts, primary screen (AID 1347080;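 active = compounds whose cell count with miR-34 switched on is under 0.7 times the count with it off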); conditions: A549 miR-34 inducible, Hoechst nuclei count, 48 h
[4] = blockers of cellular phospholipid synthesis – cell-based, LOPAC library, screen 4, primary screen (AID 1347384); conditions: animal cells, phospholipid biosynthesis inhibition screen; at 10 µM
[5] = galactose survival enhancers in mitochondrial complex I cybrids – cell-based, galactose medium, ATP luminescence, primary screen (AID 1645843;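 active = z-score of at least 1.8 in each of two replicates, scored against plate mean and spread of sample wells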;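 also: positive z means more ATP and so rescue of galactose-driven cybrid death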); conditions: complex I mutant cybrid cells, 72 h, stronger effect = higher value
[6] = target: ATP-dependent translocase ABCB1 (Homo sapiens) (UniProt P08183); test: P-glycoprotein substrate transport blockade – cell-based (AID 377; in the data active = fluorescence slope change above about 50%); conditions: MDR1-expressing cells, fluorescent substrate accumulation slope; stronger effect = higher value; concentration not given here
Sequence of ATP-dependent translocase ABCB1 (Homo sapiens) (P08183 whole entry, looked up): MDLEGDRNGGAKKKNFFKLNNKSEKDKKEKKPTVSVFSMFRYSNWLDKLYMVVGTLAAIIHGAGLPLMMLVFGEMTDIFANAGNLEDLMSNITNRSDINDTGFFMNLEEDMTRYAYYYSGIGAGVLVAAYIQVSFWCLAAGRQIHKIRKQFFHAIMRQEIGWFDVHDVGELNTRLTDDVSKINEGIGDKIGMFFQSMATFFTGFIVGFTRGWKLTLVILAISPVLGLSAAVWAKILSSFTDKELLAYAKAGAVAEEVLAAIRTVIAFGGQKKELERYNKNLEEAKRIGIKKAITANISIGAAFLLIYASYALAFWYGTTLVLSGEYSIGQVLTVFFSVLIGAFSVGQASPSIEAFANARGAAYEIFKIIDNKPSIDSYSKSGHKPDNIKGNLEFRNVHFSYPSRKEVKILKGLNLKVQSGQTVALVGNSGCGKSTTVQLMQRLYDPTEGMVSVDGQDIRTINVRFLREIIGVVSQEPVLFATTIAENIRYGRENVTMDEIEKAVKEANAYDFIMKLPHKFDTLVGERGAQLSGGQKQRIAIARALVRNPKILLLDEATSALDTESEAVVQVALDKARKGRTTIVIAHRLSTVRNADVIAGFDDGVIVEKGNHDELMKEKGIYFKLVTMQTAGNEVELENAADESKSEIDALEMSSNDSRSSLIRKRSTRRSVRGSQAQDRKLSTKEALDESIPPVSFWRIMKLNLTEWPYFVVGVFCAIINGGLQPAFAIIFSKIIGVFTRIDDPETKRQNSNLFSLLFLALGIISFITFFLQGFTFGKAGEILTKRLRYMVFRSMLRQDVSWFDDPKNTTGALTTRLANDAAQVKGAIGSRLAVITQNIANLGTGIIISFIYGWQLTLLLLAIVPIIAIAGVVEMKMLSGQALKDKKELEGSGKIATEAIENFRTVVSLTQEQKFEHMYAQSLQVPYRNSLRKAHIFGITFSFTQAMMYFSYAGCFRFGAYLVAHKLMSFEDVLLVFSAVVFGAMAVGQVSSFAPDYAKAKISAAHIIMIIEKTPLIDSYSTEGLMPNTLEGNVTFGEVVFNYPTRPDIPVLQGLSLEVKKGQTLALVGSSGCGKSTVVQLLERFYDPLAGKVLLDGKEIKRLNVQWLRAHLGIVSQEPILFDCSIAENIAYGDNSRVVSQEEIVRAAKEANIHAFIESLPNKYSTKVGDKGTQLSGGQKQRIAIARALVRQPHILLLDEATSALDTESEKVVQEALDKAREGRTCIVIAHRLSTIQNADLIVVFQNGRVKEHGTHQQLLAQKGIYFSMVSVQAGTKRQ

[7] = compounds altering viability of human ES cells (AID 493140); conditions: human embryonic stem cell survival screen; stronger effect = higher value;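 also: cells exposed to compounds for four days before counting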
[8] = P. berghei load reduction in hepatocytes – cell-based, HepG2, luciferase luminescence, HepG2 viability, primary screen (AID 624349; in the data active = parasite load remaining mostly below about 12%, no sharp cut-off; inactive = mostly above about 10%;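 also: 100% = mean of DMSO negative control wells on the same plate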); conditions: P. berghei liver stage in HepG2, luciferase luminescence, concentration not given here; parasite load remaining: stronger effect = lower value; viability: measured here: HepG2 viability without parasites
[9] = MELAS cybrid and Rieske KO viability enhancers – cell-based, MELAS cybrids, Rieske KO mouse fibroblasts, CellTiter-Glo, primary screen (AID 1508586;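 active = mean z-score across replicates of 1.96 or higher in either the MELAS or the Rieske mutant cell line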;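 also: z relative to plate mean and SD of compound and empty wells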); conditions: low glucose
[10] = compounds altering circadian rhythm period length – cell-based, LOPAC library, luminescence reporter (AID 2774); conditions: circadian reporter cells, at 7 µM, actives lie on both sides;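 also: values are relative to mean of DMSO wells on each plate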
[11] = target: NAD(+) hydrolase SARM1 (Homo sapiens) (UniProt Q6SZW1); test: blocking NAD cleavage by SARM1 SAM-TIR – cell lysate, NAD-Glo luminescence (AID 1508614;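 active = compound whose remaining NAD level is above about 45 nM, limit read from the data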;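 also: higher remaining NAD means stronger inhibition of SARM1 NADase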); conditions: SAM-TIR HEK293T lysate NADase, at 1 µM, stronger effect = higher value
Sequence of NAD(+) hydrolase SARM1 (Homo sapiens) (Q6SZW1 whole entry, looked up, the tested form may be a part): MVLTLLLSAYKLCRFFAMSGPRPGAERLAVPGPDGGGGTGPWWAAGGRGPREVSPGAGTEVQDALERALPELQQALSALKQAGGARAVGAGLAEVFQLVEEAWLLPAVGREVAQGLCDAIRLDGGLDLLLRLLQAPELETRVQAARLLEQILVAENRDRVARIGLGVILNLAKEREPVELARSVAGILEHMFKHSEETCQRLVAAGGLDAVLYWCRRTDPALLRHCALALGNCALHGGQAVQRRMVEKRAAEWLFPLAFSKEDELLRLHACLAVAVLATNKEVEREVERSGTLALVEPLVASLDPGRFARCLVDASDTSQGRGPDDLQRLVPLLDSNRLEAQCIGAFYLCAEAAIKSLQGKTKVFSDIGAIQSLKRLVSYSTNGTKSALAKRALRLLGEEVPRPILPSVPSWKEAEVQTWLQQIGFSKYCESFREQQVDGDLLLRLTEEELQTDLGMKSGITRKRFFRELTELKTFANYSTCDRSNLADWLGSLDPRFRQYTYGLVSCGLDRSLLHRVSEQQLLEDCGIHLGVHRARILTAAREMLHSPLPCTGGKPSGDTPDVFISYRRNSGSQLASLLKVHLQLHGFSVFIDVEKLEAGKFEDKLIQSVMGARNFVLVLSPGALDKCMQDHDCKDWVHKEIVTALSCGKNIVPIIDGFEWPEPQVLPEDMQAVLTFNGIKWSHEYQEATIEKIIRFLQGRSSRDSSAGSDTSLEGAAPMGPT

[12] = target: Mitogen-activated protein kinase 7 (Homo sapiens) (UniProt Q13164); test: Gal4-ERK5 driven luciferase induction – cell-based, HTS, primary screen (AID 1508626;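 active = luciferase signal above three times the same-plate solvent-only control wells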;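 also: luciferase driven by Gal4-ERK5 fusion binding five Gal4 sites before minimal TATA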); conditions: HeLa Gal4-ERK5 transactivation, 18 h, at 5 µM, stronger effect = higher value
Sequence of Mitogen-activated protein kinase 7 (Homo sapiens) (Q13164 whole entry, looked up, the tested form may be a part): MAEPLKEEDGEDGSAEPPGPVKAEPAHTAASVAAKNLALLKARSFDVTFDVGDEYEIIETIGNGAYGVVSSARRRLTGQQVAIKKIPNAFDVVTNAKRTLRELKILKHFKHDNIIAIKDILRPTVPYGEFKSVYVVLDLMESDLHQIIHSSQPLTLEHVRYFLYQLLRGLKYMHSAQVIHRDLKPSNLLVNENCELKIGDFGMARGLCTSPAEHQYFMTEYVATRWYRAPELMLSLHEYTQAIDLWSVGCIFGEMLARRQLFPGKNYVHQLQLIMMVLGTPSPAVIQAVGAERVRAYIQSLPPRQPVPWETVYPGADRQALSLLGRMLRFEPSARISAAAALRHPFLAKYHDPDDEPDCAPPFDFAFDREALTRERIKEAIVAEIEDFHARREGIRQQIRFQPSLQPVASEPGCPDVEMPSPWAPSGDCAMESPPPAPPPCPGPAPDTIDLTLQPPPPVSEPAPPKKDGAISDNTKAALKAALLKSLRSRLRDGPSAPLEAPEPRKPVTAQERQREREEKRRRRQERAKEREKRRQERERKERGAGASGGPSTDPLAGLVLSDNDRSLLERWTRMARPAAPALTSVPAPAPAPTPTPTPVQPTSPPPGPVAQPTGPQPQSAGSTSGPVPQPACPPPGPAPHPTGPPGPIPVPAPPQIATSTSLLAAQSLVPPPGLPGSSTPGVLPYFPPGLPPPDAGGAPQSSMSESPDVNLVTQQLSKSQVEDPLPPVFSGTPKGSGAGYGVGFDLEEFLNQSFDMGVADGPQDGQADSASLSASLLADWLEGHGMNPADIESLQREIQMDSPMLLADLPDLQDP

[13] = stronger effect = lower value, cell number ratio, induced over uninduced
[14] = measured here: relative caspase fold change +Dox/-Dox
[15] = measured here: total cells with miR-34 induction, stronger effect = lower value
[16] = measured here: total cells without miR-34 induction
[17] = MELAS cybrid survival, CellTiter-Glo 48 h, stronger effect = higher value
[18] = Rieske KO mouse fibroblast survival, CellTiter-Glo 72 h

SMILES	inhibition [1]	fluorescence ratio (interference) [2]	fold change [3, 13]	fold change [3, 14]	cell count [3, 15]	cell count [3, 16]	outcome [4]	z-score [5]	fluorescence slope change [6]	survival [7]	parasite load remaining [8]	viability [8]	z-score [9, 17]	z-score [9, 18]	period change [10]	remaining NAD [11]	luciferase signal [12]
N#C/C(=C\c1ccc(-c2cc(Cl)ccc2Cl)o1)C(=O)Nc1cccc2ncccc12	-12% (inactive)	0.8 (active)	1.06 (inactive) and 0.955 (inactive)	0.614 and 1.48	1870 and 5590	1750 and 5850	inactive	0.46 (inactive)	–	–	–	–	–	–	–	–	–
O=C1CC(c2ccc(O)cc2)Oc2cc(O)cc(O)c21 (stereo not given)	–	–	0.857 (inactive) and 0.936 (inactive)	1.25 and 0.746	9030 and 10100	10500 and 10800	–	–	29.7% (inactive)	12.5 (inactive)	129% (inactive) and 75.7% (inactive)	105% and 74.5%	-0.339 (inactive)	0.634	–	–	–
O=[N+]([O-])c1ccc2c(c1)S(=O)(=O)C=C2	-2% (inactive)	1 (inactive)	0.698 (active) and 1.19 (inactive)	0.963 and 0.522	598 and 1740	856 and 1460	inactive	-1.38 (inactive)	–	–	–	–	3.07 (active)	-0.336	–	–	–
CC(C)(C)c1onc(OCP(=O)(O)O)c1CC(N)C(=O)O (stereo not given)	-3% (inactive)	0.9 (inactive) and 1 (inactive)	1.04 (inactive) and 0.947 (inactive)	1.07 and 1.18	10900 and 10600	10500 and 11200	inactive	0.82 (inactive) and 0.145 (inactive)	–	–	–	–	–	–	-0.03 h (inactive)	–	–
NC1CONC1=O (stereo not given)	-2% (inactive)	1 (inactive)	1.01 (inactive) and 0.986 (inactive)	2.01 and 1.56	10700 and 9620	10600 and 9760	inactive	0.065 (inactive) and 0.91 (inactive)	–	–	–	–	–	–	-0.095 h (inactive)	–	–
CO/N=C(\C(=O)N[C@@H]1C(=O)N2C(C(=O)O)=C(COC(C)=O)CS[C@H]12)c1csc(N)n1 (stereo in doubt)	–	–	1.01 (inactive) and 0.948 (inactive)	2.06 and 1.21	10500 and 9330	10300 and 9840	–	0.04 (inactive)	81.1% (active)	16.2 (inactive)	35.6% (inactive) and 93.3% (inactive)	65.7% and 139%	0.18 (inactive)	-0.136	-0.095 h (inactive)	10 nM (inactive)	152 AU (inactive)
